In the supplement of paper PMC10849652:
Targets with a hit are over-represented here; the source holds about 7,900 in all. About 0.6% of all pairs of compound and target were hits. Values without a mark were called inactive.

Assays:
Test in all cases: log2 fold change, soluble protein after heating vs DMSO (PISA); higher = thermal stabilisation; K562 cells, 10 uM, 30 min; active = over 0.2 and 3.5 SD of the protein, either way, in both replicates (recomputed)
bafetinib = compound: Cc1ccc(NC(=O)c2ccc(CN3CC[C@H](N(C)C)C3)c(C(F)(F)F)c2)cc1Nc1nccc(-c2cncnc2)n1 [bafetinib]
How it was run: (§1)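 Soluble protein was quantified by TMTpro 16plex LC-MS/MS after channel sums were equalised. It was obtained as the supernatant after 21,000xg for 90 min from pooled aliquots of K562 cells (2×10^6 cells/mL, 10 μM compound, 30 min) heated for 3 min across 48°C-58°C and extracted in PBS with 0.5% NP-40 at 4°C. Thermal stability values are relative to control samples and come from duplicates. They are given as log2 fold changes.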

[1] = compound: Cc1cccc(CC(=O)N2CCc3c2ccc(-c2cn(C)c4ncnc(N)c24)c3F)n1
How it was run: as §1

nilotinib = compound: Cc1cn(-c2cc(NC(=O)c3ccc(C)c(Nc4nccc(-c5cccnc5)n4)c3)cc(C(F)(F)F)c2)cn1 [nilotinib]
How it was run: as §1

[2] = compound: Cc1nc(Nc2n[nH]c3c2CN(C(=O)N[C@H](CN(C)C)c2ccccc2)C3(C)C)c2sccc2n1
How it was run: as §1

dasatinib = compound: Cc1nc(Nc2ncc(C(=O)Nc3c(C)cccc3Cl)s2)cc(N2CCN(CCO)CC2)n1 [dasatinib]
How it was run: as §1

[3] = compound: Cc1ncc(-c2ccnc(Nc3ccc(S(C)(=O)=O)cc3)n2)n1C(C)C
How it was run: as §1

[4] = compound: Cn1cc(-c2ccc3c(c2)CCN3C(=O)Cc2cccc(C(F)(F)F)c2)c2c(N)ncnc21
How it was run: as §1

[5] = compound: Cn1cc(-c2ccc3nnc(C(F)(F)c4ccc5ncccc5c4)n3n2)cn1
How it was run: as §1

tipifarnib = compound: Cn1cncc1[C@@](N)(c1ccc(Cl)cc1)c1ccc2c(c1)c(-c1cccc(Cl)c1)cc(=O)n2C [tipifarnib]
How it was run: as §1

mubritinib = compound: FC(F)(F)c1ccc(/C=C/c2nc(COc3ccc(CCCCn4ccnn4)cc3)co2)cc1 [mubritinib]
How it was run: as §1

[6] = compound: NC(=O)Nc1cc(-c2cccc(F)c2)sc1C(=O)N[C@H]1CCCNC1
How it was run: as §1

[7] = compound: NC(=O)c1cnc(N[C@@H]2CCCC[C@@H]2N)nc1Nc1cccc(-n2nccn2)c1
How it was run: as §1

[8] = compound: NC1(c2ccc(-c3nc4ccn5c(=O)[nH]nc5c4cc3-c3ccccc3)cc2)CCC1
How it was run: as §1

[9] = compound: NCC(=O)Nc1ccc(-n2nc(C(F)(F)F)cc2-c2ccc3c(ccc4ccccc43)c2)cc1
How it was run: as §1

entinostat = compound: Nc1ccccc1NC(=O)c1ccc(CNC(=O)OCc2cccnc2)cc1 [entinostat]
How it was run: as §1

vorinostat = compound: O=C(CCCCCCC(=O)Nc1ccccc1)NO [vorinostat]
How it was run: as §1

citarinostat = compound: O=C(CCCCCCNC(=O)c1cnc(N(c2ccccc2)c2ccccc2Cl)nc1)NO [citarinostat]
How it was run: as §1

silmitasertib = compound: O=C(O)c1ccc2c(c1)nc(Nc1cccc(Cl)c1)c1ccncc12 [silmitasertib]
How it was run: as §1

[10] = compound: O=C1NC(=O)C(c2cnc3ccccn23)=C1c1cn2c3c(cc(F)cc13)CN(C(=O)N1CCCCC1)CC2
How it was run: as §1

[11] = compound: c1cc(OCCN2CCCCC2)cc(-c2n[nH]c3ccc(-c4nnc[nH]4)cc23)c1
How it was run: as §1

UniProt P0C0L4, sequence (P0C0L4 whole entry, looked up): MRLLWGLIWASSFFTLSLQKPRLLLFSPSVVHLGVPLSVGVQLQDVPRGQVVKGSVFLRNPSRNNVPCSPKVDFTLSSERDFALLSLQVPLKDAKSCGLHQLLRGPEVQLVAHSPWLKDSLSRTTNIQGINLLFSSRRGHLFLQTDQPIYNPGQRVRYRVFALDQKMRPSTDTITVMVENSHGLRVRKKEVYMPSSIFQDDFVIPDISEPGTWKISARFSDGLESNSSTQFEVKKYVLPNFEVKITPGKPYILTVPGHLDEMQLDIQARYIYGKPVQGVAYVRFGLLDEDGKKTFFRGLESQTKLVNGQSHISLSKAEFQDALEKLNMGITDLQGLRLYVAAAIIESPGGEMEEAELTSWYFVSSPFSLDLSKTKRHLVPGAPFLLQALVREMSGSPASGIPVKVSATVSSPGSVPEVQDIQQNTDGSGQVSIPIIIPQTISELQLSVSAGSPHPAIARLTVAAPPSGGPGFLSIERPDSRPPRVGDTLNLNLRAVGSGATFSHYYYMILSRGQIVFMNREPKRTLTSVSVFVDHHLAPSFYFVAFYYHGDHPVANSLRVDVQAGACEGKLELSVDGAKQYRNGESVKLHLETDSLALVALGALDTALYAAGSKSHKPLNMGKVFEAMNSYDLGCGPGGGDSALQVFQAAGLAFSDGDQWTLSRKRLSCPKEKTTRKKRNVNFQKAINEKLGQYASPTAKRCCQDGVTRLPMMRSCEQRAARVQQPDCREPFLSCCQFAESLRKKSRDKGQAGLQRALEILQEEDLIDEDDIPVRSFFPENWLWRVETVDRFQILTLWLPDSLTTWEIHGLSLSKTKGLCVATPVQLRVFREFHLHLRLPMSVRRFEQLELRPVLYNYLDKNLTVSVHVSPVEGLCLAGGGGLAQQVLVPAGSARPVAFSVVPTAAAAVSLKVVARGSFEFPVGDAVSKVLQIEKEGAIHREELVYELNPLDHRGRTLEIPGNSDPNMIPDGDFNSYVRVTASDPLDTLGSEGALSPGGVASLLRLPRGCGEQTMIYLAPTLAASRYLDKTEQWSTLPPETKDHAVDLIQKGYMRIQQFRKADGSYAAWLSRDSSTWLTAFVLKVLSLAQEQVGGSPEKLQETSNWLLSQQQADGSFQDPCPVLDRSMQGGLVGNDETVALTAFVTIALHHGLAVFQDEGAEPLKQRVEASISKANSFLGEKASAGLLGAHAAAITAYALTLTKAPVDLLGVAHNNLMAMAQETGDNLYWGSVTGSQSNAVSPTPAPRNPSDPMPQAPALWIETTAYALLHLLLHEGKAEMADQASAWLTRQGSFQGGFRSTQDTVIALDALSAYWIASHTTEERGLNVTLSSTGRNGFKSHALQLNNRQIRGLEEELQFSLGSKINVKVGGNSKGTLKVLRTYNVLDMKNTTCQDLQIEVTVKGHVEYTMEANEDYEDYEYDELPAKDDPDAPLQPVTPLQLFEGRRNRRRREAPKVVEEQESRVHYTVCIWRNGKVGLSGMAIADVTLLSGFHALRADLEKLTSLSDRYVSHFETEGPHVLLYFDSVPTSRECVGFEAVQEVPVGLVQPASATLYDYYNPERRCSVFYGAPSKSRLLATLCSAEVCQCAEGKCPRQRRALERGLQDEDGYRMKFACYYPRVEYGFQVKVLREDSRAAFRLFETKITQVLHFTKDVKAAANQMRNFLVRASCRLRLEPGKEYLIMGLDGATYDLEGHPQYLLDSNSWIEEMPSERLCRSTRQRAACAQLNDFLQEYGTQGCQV
UniProt Q5T6V5, sequence (Q5T6V5 whole entry, looked up): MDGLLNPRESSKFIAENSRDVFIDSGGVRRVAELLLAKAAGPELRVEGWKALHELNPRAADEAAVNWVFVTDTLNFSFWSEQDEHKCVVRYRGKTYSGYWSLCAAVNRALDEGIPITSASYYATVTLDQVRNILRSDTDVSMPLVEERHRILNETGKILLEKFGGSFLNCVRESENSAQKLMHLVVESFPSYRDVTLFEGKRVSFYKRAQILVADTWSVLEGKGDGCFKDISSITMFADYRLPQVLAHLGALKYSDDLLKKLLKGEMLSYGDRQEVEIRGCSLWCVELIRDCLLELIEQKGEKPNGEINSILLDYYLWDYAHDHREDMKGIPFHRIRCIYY
UniProt O75390, sequence (O75390 whole entry, looked up): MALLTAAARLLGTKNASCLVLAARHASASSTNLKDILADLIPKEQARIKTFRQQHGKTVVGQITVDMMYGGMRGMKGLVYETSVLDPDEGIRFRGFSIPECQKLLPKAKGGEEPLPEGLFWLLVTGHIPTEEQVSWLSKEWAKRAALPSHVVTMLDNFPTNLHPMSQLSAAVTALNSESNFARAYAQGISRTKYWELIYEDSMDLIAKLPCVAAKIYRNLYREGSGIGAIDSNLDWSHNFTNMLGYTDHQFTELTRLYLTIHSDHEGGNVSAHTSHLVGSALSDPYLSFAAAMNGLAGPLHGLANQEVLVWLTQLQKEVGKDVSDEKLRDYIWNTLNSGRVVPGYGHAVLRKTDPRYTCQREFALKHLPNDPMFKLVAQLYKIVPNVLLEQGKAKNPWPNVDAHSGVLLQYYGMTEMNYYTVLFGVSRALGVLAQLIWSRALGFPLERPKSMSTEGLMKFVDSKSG
UniProt O15234, sequence (O15234 whole entry, looked up): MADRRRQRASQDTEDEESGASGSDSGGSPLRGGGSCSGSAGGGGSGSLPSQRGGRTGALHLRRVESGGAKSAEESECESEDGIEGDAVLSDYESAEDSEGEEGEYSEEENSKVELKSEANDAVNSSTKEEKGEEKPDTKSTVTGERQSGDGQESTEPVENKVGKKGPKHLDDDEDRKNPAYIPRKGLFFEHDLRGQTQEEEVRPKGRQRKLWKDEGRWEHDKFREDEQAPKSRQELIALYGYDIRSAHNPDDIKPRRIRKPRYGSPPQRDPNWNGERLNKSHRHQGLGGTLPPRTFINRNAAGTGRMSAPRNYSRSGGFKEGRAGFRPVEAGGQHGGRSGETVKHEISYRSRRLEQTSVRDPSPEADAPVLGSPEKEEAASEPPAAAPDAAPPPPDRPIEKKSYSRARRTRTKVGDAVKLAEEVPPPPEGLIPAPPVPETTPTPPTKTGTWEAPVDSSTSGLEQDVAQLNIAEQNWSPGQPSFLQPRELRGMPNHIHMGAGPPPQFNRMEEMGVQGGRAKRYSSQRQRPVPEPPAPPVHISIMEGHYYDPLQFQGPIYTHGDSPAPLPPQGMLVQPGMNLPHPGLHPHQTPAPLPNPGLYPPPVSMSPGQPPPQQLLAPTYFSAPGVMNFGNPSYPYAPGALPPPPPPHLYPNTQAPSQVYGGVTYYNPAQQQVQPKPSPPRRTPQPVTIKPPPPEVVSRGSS
UniProt Q9ULV3, sequence (Q9ULV3 whole entry, looked up): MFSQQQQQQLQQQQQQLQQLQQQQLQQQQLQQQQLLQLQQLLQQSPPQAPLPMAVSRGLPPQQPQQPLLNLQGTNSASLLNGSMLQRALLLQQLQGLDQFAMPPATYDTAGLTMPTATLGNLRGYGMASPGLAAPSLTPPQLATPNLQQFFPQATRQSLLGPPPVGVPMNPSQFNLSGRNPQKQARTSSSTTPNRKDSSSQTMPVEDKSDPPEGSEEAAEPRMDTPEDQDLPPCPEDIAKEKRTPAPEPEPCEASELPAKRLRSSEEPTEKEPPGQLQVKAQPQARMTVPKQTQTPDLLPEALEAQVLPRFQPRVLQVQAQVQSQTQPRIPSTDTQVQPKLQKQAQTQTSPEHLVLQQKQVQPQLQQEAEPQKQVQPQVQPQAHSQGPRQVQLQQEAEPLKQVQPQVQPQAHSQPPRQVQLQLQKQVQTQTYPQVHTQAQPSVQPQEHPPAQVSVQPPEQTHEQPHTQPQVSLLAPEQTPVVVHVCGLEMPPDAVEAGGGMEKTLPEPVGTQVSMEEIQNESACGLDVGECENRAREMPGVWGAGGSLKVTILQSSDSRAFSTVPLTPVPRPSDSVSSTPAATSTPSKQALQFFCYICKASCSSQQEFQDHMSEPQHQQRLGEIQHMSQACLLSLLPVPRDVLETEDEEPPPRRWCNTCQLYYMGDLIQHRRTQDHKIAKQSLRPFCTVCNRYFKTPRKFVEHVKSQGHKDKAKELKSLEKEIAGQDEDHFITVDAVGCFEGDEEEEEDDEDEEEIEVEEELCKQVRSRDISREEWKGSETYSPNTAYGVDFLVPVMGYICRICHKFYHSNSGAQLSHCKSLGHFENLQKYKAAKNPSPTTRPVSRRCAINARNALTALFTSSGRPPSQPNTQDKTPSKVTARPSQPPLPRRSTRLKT
UniProt O76031, sequence (O76031 whole entry, looked up): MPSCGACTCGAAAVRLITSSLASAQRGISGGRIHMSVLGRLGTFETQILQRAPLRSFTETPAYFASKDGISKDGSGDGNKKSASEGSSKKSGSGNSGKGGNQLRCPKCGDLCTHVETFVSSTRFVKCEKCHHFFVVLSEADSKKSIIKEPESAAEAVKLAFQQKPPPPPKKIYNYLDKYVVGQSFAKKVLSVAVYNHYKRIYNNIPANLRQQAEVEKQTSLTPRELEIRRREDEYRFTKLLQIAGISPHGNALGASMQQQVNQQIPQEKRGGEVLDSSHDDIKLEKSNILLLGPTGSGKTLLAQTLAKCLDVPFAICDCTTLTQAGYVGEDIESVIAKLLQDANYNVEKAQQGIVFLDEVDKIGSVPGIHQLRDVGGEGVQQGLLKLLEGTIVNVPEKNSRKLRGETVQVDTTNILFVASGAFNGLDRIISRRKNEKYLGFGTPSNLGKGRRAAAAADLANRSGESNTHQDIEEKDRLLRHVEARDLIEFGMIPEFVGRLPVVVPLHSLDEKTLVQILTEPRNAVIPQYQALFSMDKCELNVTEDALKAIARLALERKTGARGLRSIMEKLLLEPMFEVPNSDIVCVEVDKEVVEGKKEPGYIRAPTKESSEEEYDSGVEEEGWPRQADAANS
UniProt Q9Y6H1, sequence (Q9Y6H1 whole entry, looked up): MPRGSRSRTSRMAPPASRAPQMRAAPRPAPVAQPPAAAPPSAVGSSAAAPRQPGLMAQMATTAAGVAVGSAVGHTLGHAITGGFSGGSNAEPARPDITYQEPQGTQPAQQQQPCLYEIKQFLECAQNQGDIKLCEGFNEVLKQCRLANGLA

Row | Target | log2 fold change (bafetinib) | log2 fold change [1] | log2 fold change (nilotinib) | log2 fold change [2] | log2 fold change (dasatinib) | log2 fold change [3] | log2 fold change [4] | log2 fold change [5] | log2 fold change (tipifarnib) | log2 fold change (mubritinib) | log2 fold change [6] | log2 fold change [7] | log2 fold change [8] | log2 fold change [9] | log2 fold change (entinostat) | log2 fold change (vorinostat) | log2 fold change (citarinostat) | log2 fold change (silmitasertib) | log2 fold change [10] | log2 fold change [11]
1 | CHD3 isoform 3 (UniProt Q12873) | 0.01 | 0.004 | -0.093 | -0.274 | -0.086 | -0.172 | -0.06 | 0.063 | -0.089 | -0.058 | 0.023 | -0.152 | -0.113 | -0.013 | 0.036 | 0.101 | 0.057 | 0.154 | 0.057 | -0.101
2 | CAMSAP1 isoform 3 (UniProt Q5T5Y3) | -0.019 | -0.05 | 0.043 | -0.061 | -0.144 | -0.055 | 0.091 | -0.021 | -0.132 | -0.005 | 0.124 | -0.048 | -0.172 | -0.466 (active) | -0.29 | -0.078 | 0.045 | 0.064 | -0.028 | -0.013
3 | CASC3 (UniProt O15234) | -0.064 | -0.069 | -0.064 | 0.481 (active) | 0.031 | 0.511 (active) | -0.079 | -0.069 | 0.004 | 0.084 | 0.015 | 0.238 | -0.01 | 0.001 | -0.039 | -0.072 | 0 | 0.054 | 0.24 | -0.133
4 | CSNK1D (UniProt P48730) | 0.1 | 0.064 | -0.025 | 0.073 | 0.119 | 0.241 | -0.083 | -0.042 | 0.051 | -0.148 | -0.043 | 0.185 | 0.106 | -0.02 | -0.062 | 0 | -0.025 | 0.054 | 0.107 | 0.173
5 | CLPX (UniProt O76031) | 0.008 | -0.074 | -0.006 | 0.042 | 0.006 | -0.019 | -0.012 | 0.032 | 0.052 | -0.048 | 0.01 | 0.011 | -0.031 | -0.01 | -0.019 | 0.007 | 0.011 | 0.022 | 0.058 | -0.05
6 | CDK6 (UniProt Q00534) | -0.017 | -0.002 | -0.021 | -0.079 | -0.01 | 0.081 | -0.019 | -0.033 | -0.043 | 0.012 | -0.004 | -0.082 | -0.017 | -0.003 | 0.009 | 0.005 | -0.006 | 0.131 | 0.146 | 0.017
7 | CS (UniProt O75390) | 0.013 | -0.061 | 0.011 | -0.051 | -0.131 | -0.097 | 0.075 | 0.083 | -0.033 | 0.015 | -0.024 | -0.087 | -0.187 | 0.007 | 0.001 | 0.064 | 0.012 | -0.039 | 0.003 | -0.068
8 | CDC42BPB (UniProt Q9Y5S2) | 0.22 | -0.034 | 0.062 | -0.118 | -0.029 | 0.106 | -0.054 | -0.017 | 0.094 | 0.177 | -0.205 | 0.054 | -0.254 | -0.012 | 0.155 | 0.06 | 0.085 | -0.087 | -0.057 | -0.201
9 | CIZ1 (UniProt Q9ULV3) | -0.063 | 0.013 | 0.016 | -0.181 | -0.016 | -0.063 | 0.021 | -0.066 | 0.008 | 0.019 | -0.031 | -0.087 | -0.053 | -0.022 | -0.032 | 0.036 | 0.023 | 0.026 | 0.074 | -0.045
10 | CNOT1 (UniProt A5YKK6) | 0.009 | 0.033 | -0.066 | -0.058 | -0.106 | -0.014 | 0.023 | -0.035 | -0.061 | 0.052 | 0 | 0.01 | -0.075 | -0.026 | 0.024 | 0.035 | 0.05 | 0.055 | 0.004 | -0.032
11 | CDC42EP1 (UniProt Q00587) | -0.115 | 0.092 | -0.072 | -0.59 (active) | -0.2 | -0.211 | 0.079 | 0.051 | 0.049 | 0.007 | -0.272 | -0.258 | -0.399 | -0.063 | 0.1 | 0.158 | 0.108 | -0.04 | -0.118 | -0.138
12 | CHCHD2 (UniProt Q9Y6H1) | -0.026 | -0.002 | 0.037 | 0.029 | 0.075 | -0.086 | 0.116 | -0.02 | -0.06 | 0.04 | -0.039 | -0.011 | 0.022 | 0.012 | -0.01 | 0.005 | 0.018 | 0.009 | -0.13 | -0.008
13 | C9orf64 (UniProt Q5T6V5) | 0.031 | 0.218 | -0.045 | -0.094 | -0.197 | -0.04 | 0.079 | 0.085 | -0.163 | 0.282 | 0 | -0.155 | -0.338 | -0.02 | 0.088 | 0.167 | 0.064 | 0.037 | 0.012 | -0.106
14 | C4A (UniProt P0C0L4) | -0.316 | -0.018 | 0.027 | 0.136 | -0.044 | 0.217 | 0.163 | 0.052 | -0.087 | -0.193 | -0.024 | -0.016 | -0.129 | 0 | 0.021 | 0.265 | -0.071 | 0.059 | 0.038 | 0.146
15 | CNDP2 (UniProt Q96KP4) | -0.03 | 0.006 | 0.045 | -0.015 | -0.031 | -0.041 | 0.066 | 0.032 | -0.067 | 0.101 | -0.013 | -0.035 | -0.052 | 0.01 | -0.015 | -0.015 | 0.023 | -0.065 | -0.005 | 0.001
